A number with no mark means an inactive call. Results filed as inconclusive are left out. Activity calls are given as the source filed them. Unless noted, the call rests on the fitted dose curve; in most records, active means well fitted curve in the direction sought with a large enough effect; inconclusive means small, poorly fitted or top-dose-only effect, or another doubt; inactive means no such curve, though single readings can be large; an effect the other way counts as inactive or inconclusive.

Test [1] can be described thus: S16 Schwann cell viability assay (CellTiter-Glo assay) (AID 624031).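 Further: native untransfected S16 rat Schwann cells; cellular ATP luminescence as a viability measure; plate controls were DMSO-treated cells for no effect and cell-free wells for full effect; nearly all actives have a fitted effect of over 70% in size.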 The method in brief:
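Rat S16 Schwann cells without reporter constructs received compound or DMSO for 24 h at 37 °C under 5% CO2. Cellular ATP was then quantified by CellTiter-Glo luminescence, with vehicle wells defined as 0% activity and cell-free wells as reference.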
(In ATP-based viability assays light output follows the ATP content of the culture.)

A short description of test [2]: S16 Schwann cell PMP22 intronic element beta-lactamase assay (AID 624044; calls by dose curve; further: nearly all actives have a fitted effect of over 15% in size; further: potency means the concentration at half of the fitted maximal effect;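 on ratio activity, negative = inhibition: 0% = DMSO and -100% = potassium clavulanate positive control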). Particulars: S16 rat Schwann cells, PMP22 element beta-lactamase FRET, 24 h; ratio activity, negative = inhibition: at 38.3 µM (top of the series). The procedure, abridged:
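Rat S16 Schwann cells with beta-Lac driven by a PMP22 intronic element, compound-treated 24 h at 37 °C. LiveBLAzer FRET B/G read: 460 nm normalized to potassium clavulanate vs DMSO; 535 nm FRET as viability; concentration-effect curves classified.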

Another test concerns ATS189. Put plainly: qHTS profiling for inhibitors of Plasmodium falciparum proliferation (AID 504749). Further: nearly all actives have a fitted effect of over 60% in size. Further: potency means the concentration at half of the fitted maximal effect.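 On activity, negative = inhibition: 0% = DMSO vehicle and full inhibition = artemisinin control.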 Conditions: P. falciparum in erythrocytes, SYBR Green DNA, 72 h; series mostly up to 28.7 µM. The procedure, abridged: (§1)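 Parasite proliferation within erythrocytes, 72 h exposure. Endpoint: SYBR Green I fluorescence after overnight lysis at room temperature. Controls: 0.29 uM artemisinin, DMSO.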

A further test concerns C2A. The description is as above. Particulars: P. falciparum in erythrocytes, SYBR Green DNA, 72 h; series mostly up to 28.7 µM. The method in brief: as §1
A further test relates to CP191. Described as above. Conditions: P. falciparum in erythrocytes, SYBR Green DNA, 72 h; series mostly up to 28.7 µM. The procedure, abridged: as §1
A further test concerns CP192. Described as above. Conditions: P. falciparum in erythrocytes, SYBR Green DNA, 72 h; series mostly up to 28.7 µM. The method in brief: as §1
The test system of another test is CP201. Described as above. Conditions: P. falciparum in erythrocytes, SYBR Green DNA, 72 h; series mostly up to 28.7 µM. The method in brief:
as §1

A further test has as its system CP215. The test is described as above. Particulars: P. falciparum in erythrocytes, SYBR Green DNA, 72 h; series mostly up to 28.7 µM. The method in brief: as §1
Another test concerns CP238. Described as above. Conditions: P. falciparum in erythrocytes, SYBR Green DNA, 72 h; series mostly up to 28.7 µM. The procedure, abridged:
as §1

Another test deals with ECU. Described as above. Particulars: P. falciparum in erythrocytes, SYBR Green DNA, 72 h; series mostly up to 28.7 µM. The procedure, abridged: as §1
The subject of another test is FAB9. Described as above. Conditions: P. falciparum in erythrocytes, SYBR Green DNA, 72 h; series mostly up to 28.7 µM. The procedure, abridged:
as §1

The next test concerns JCK. Described as above. Particulars: P. falciparum in erythrocytes, SYBR Green DNA, 72 h; series mostly up to 28.7 µM. The procedure, abridged:
as §1

Another test has as its system PC49. Described as above. Particulars: P. falciparum in erythrocytes, SYBR Green DNA, 72 h; series mostly up to 28.7 µM. The method in brief:
as §1

Test in test [3]: as above
Conditions: P. falciparum in erythrocytes, SYBR Green DNA, 72 h; for activity, negative = inhibition: at 28.7 µM (top of the series). The procedure, abridged: as §1

The test system of a further test is CP325. Described as above. Conditions: P. falciparum in erythrocytes, SYBR Green DNA, 72 h; series mostly up to 28.7 µM. The method in brief: as §1
Test [4] concerns the target Ubiquitin carboxyl-terminal hydrolase 1 (Homo sapiens) (UniProt O94782). Nature of the test: Inhibitors of USP1/UAF1: Pilot qHTS (AID 504865).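 Further: rhodamine fluorescence freed from ubiquitin-rhodamine substrate followed over time; top concentration of the series differs between compounds; on the % scale 0 is the no-effect control and ±100 the full control effect; nearly all actives have a fitted effect of over 35% in size.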 The procedure, abridged: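 USP1/UAF1 complex at 1 nM preincubated 15 min at room temperature with compound, then Ub-Rho substrate added at 150 nM final. Fluorescence (480/540 nm) read kinetically in 50 mM HEPES pH 7.8, 0.5 mM EDTA, 1 mM TCEP, 0.1 mg/ml BSA, 0.01% Tween-20.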

Test [5] has as its target Cytochrome P450 3A4 (Homo sapiens) (UniProt P08684). Nature of the test: qHTS Assay for Inhibitors and Substrates of Cytochrome P450 3A4 (AID 884). Further: on the % scale 0 is the no-effect control and ±100 the full control effect; nearly all actives have a fitted effect of over 50% in size. The method in brief:
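20 nM human CYP3A4 with 25 uM Luciferin-PPXE (at KM) in 200 mM KPO4, preincubated 10 min with compound; NADPH regeneration started a 60 min RT reaction. Luciferin detected by luminescence, normalized to 57 uM ketoconazole as full inhibition.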
A general note: qHTS replaces the single test concentration by a dilution series.

Test [6] in a line: Confirmation and Secondary Assay for Modulators of Hemoglobin Beta Chain Splicing at IVS2 654 locus (AID 910).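 Further: per-well total GFP intensity by laser scanning cytometry after 2-day treatment; % of control where 0% means no effect.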 The procedure, abridged:
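HeLa cells stably carrying EGFP interrupted by mutant beta-globin IVS2-654 intron (CMV-driven) were treated with compound for 2 days at 37C; corrected splicing was scored as total peak GFP intensity per well (488 nm excitation, 500-520 nm emission).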

A short description of test [7]: Confirmation and Secondary Assay for Modulators of Hemoglobin Beta Chain Splicing at IVS2 705 locus (AID 930).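 Further: HeLa cells stably expressing the EGFP-705 splicing reporter; GFP fluorescence per well restored by corrected splicing of the IVS2-705 intron in EGFP; % of control where 0% means no effect.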 The procedure, abridged:
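Per-well GFP, captured at 1 x 8 µm resolution with 488 nm excitation, served as the read-out for HeLa EGFP-705 cells incubated 2 days with test compound versus DMSO.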

Chain of Ubiquitin carboxyl-terminal hydrolase 1 (Homo sapiens) (O94782 whole entry, looked up): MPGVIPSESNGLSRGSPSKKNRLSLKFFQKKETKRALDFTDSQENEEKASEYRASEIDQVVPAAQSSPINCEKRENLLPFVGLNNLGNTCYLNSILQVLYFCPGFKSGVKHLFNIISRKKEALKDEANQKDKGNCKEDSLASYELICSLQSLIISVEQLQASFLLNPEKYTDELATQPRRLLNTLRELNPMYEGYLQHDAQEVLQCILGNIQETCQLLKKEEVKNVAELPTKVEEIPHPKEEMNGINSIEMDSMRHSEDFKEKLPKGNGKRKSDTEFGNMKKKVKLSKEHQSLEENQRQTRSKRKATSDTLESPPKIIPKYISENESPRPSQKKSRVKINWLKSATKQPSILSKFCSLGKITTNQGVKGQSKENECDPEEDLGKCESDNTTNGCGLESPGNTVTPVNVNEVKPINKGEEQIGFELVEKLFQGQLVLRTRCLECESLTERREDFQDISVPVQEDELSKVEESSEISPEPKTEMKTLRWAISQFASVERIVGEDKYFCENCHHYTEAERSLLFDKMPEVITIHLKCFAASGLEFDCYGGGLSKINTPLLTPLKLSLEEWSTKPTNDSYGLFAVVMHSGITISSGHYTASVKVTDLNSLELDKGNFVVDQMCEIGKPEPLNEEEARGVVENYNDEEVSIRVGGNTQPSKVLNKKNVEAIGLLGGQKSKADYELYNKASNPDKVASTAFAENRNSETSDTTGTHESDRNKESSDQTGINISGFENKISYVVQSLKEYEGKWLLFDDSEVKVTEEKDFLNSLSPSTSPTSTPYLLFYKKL
Chain of Cytochrome P450 3A4 (Homo sapiens) (P08684 whole entry, looked up): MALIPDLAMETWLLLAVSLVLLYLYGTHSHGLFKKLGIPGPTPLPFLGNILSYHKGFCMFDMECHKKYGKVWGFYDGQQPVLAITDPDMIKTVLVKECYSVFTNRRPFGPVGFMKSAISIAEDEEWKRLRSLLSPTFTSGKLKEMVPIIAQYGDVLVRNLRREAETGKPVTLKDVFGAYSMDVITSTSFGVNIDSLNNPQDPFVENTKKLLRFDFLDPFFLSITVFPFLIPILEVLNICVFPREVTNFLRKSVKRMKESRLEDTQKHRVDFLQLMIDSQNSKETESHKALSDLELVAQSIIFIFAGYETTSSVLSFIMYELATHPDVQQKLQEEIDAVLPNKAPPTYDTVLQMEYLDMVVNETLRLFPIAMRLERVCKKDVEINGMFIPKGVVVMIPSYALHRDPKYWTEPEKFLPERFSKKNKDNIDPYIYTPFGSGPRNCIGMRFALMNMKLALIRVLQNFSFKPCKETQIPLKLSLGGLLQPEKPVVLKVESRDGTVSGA

Consider `CN(C)C1C(=O)C(C(N)=O)C(=O)C2(O)C(=O)C3C(=O)c4c(O)cccc4C(C)(O)C3C(O)C12` (centres undefined), for which the Potency result (in test [1]; in test [2]; with ATS189; with C2A; with CP191; with CP192) was “inactive” each time. Besides, the Potency entry in the test with CP201, in the test on CP215, in the test on CP238, in the test with ECU, in the test with FAB9 and with JCK was “inactive” each time. In the test on PC49, the Potency result was “inactive”.

In the case of `C#C[C@]1(O)CC[C@H]2[C@@H]3CCC4=CC(=O)CCC4(C)[C@H]3CCC21C` (some centres undefined), the Potency result (in [1]; in test [2]; in the test with ATS189; in the test on C2A; in the test on CP191; with CP192) was “inactive” in each case. Moreover, the Potency entry with CP201, in the test on CP215, in the test on CP238, with CP325, with ECU and in the test with FAB9 was “inactive” each time. For the same compound, the Potency result in the test with JCK and in the test on PC49 was “inactive” throughout. The results for the activity, negative = inhibition in test [3] (parasite line A) and in test [3] (parasite line B) were -6.98% and 2.88%, respectively.

`CCC/C=C/C=C/C(=O)OC1/C(=C/C(=O)OC)CC2CC(C(C)O)OC(=O)CC(O)CC3CC(OC(C)=O)C(C)(C)C(O)(CC4C/C(=C/C(=O)OC)CC(/C=C\C(C)(C)C1(O)O2)O4)O3` (centres undefined): the Potency entry in [1] is “inactive”. Also, the ratio activity, negative = inhibition in test [2] was -43.6% (active). In addition, the Potency is 1580 nM (active) in test [3] (parasite line A); 1780 nM (active) in test [3] (parasite line B); 891 nM (active) with ATS189; 1260 nM (active) in the test on C2A; 1120 nM (active) with CP191; 1690 nM (active) with CP215. Moreover, the Potency in the test on CP238 was 1000 nM (active); with ECU it was 1260 nM (active); in the test with FAB9 it was 2240 nM (active); with JCK, 3160 nM (active); in the test with PC49, 1260 nM (active).

Regarding `CCN(CC)C(=O)N[C@@H]1C=C2c3cccc4[nH]cc(c34)C[C@H]2N(C)C1`, the Potency result (in [4]; in test [2]; with CP192; in the test on CP201; in the test on CP215; in the test with CP325) was “inactive” in each case. For the same compound, the Potency entry in the test with FAB9 and in the test on PC49 was “inactive” in each case. In test [3] (parasite line A), the activity, negative = inhibition was -22.6%.

In the case of `CC(C)CCC(=O)OC1CCC2C3CCC4=CC(=O)CC[C@]4(C)C3CC[C@]12C` (some centres undefined), the Potency in test [3] (parasite line A) was 10000 nM (active); in the test on ATS189 it was 8910 nM (active); with CP191, 6310 nM (active); with ECU it was 10000 nM (active). Also, the Potency entry in the test with CP192, in the test with CP201, in the test on CP215, with CP325, with FAB9 and with JCK was “inactive” in each case. Besides, the Potency entry in the test on PC49 is “inactive”.

For the compound `O=[N+]([O-])OC1CO[C@H]2C(O[N+](=O)[O-])COC12` (some centres undefined), the Potency entry (in test [5]; in test [6]; in test [4]; in [1]; in test [2]; in the test with ATS189) was “inactive” throughout. The Potency result in the test with C2A, in the test with CP191, in the test with CP192, in the test with CP201, in the test on CP238 and in the test on CP325 was “inactive” in each case. Moreover, the Potency entry in the test with ECU, with FAB9, in the test on JCK and with PC49 was “inactive” each time. Besides, the compound was classed as inactive in test [7]. The activity, negative = inhibition in [3] (parasite line A) is -2.15%; in test [3] (parasite line B), 1.56%.

On to `CC(Cc1ccccc1)N(C)C` (centres undefined), for which the Potency result (in [4]; in test [1]; in test [2]; with ATS189; in the test on C2A; in the test on CP191) was “inactive” in each case. Besides, the Potency entry in the test on CP192, in the test on CP201, in the test with CP215, in the test with CP238, in the test with CP325 and with ECU was “inactive” each time. Also, the Potency entry in the test on FAB9, in the test on JCK and with PC49 was “inactive” throughout. For the same compound, the activity, negative = inhibition in test [3] (parasite line A) was 9.11%; in test [3] (parasite line B) it was 11.3%.

Take `CCC(=O)OC1(c2ccccc2)CCN(C)CC1C` (centres undefined): the Potency entry (in test [4]; in [1]; in [2]; in the test on C2A; in the test with CP191; with CP192) was “inactive” in each case. The Potency result with CP201, in the test on CP215, in the test with ECU, in the test with FAB9 and with JCK was “inactive” in each case. Also, the activity, negative = inhibition is -1.38% in [3] (parasite line A) and 2.19% in test [3] (parasite line B).

In the case of `O=C1CC2OCC=C3CN4CC[C@]56c7ccccc7N1C5C2[C@H]3C[C@H]46` (some centres undefined), the Potency entry (in test [4]; in [1]; in [2]; in the test on CP191; in the test on FAB9; in the test with PC49) was “inactive” each time. For the same compound, the activity, negative = inhibition in [3] (parasite line B) is -18.7%. Moreover, the Potency in the test on CP238 was 10000 nM (active); in the test on CP325, 13500 nM (active).

`COC(C(=O)C(O)C(C)O)C1Cc2cc3cc(OC4CC(OC5CC(O)C(OC)C(C)O5)C(OC(C)=O)C(C)O4)c(C)c(O)c3c(O)c2C(=O)C1OC1CC(OC2CC(OC3CC(C)(O)C(OC(C)=O)C(C)O3)C(O)C(C)O2)C(O)C(C)O1` (centres undefined): the Potency entry in test [1] was “inactive”. Besides, the Potency in test [2] is 79.4 nM (active); in [3] (parasite line A), 708 nM (active); in test [3] (parasite line B), 1410 nM (active); with ATS189, 1410 nM (active); in the test with C2A it was 1780 nM (active); in the test on CP191 it was 1780 nM (active). In addition, the Potency was 4260 nM (active) in the test with CP192; 15100 nM (active) with CP201; 4260 nM (active) in the test with CP215; 1260 nM (active) in the test with CP238; 3380 nM (active) in the test on CP325; 1000 nM (active) in the test with ECU. Further, the Potency with FAB9 was 2000 nM (active); in the test with JCK, 3980 nM (active); in the test with PC49 it was 2820 nM (active).

`O=C1CC2OCC=C3CN4CCC56c7ccccc7N1C5[C@H]2[C@H]3C[C@H]46` (some centres undefined) (tested in a mixture with another compound): the Potency result (in test [4]; in test [1]; in [2]; in the test with ATS189; with C2A; with CP191) was “inactive” throughout. Further, the Potency entry in the test with CP192, with CP201, with CP238, in the test on CP325 and with JCK was “inactive” each time.

`CC(C)=CC1C(C(=O)OCc2coc(Cc3ccccc3)c2)C1(C)C` (centres undefined): the Potency entry (in test [1]; in the test on ATS189; with C2A; in the test on CP192; in the test with CP201; with CP215) was “inactive” each time. Also, the Potency result in the test on CP238, in the test on CP325, in the test on ECU, with FAB9, in the test with JCK and in the test with PC49 was “inactive” each time.

For the origin of these results see PubChem BioAssay (NCATS).
